This is an account of results in PubChem BioAssay.

In the assay the target is Pantothenate synthetase (Mycobacterium tuberculosis (strain ATCC 25618 / H37Rv)) (UniProt P9WIL5). Description: Recombinant Mtb pantothenate synthetase (PanC) inhibitors, coupled enzyme, confirmatory (AID 375).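 Further: 0% = full reaction with vehicle and 100% = no enzyme background.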 As to conditions: coupled enzyme assay; at 10 µM, hits give high values.

A number with no mark means an inactive call. How the calls were made is not given here.

Chain of Pantothenate synthetase (Mycobacterium tuberculosis (strain ATCC 25618 / H37Rv)) (P9WIL5 whole entry, looked up): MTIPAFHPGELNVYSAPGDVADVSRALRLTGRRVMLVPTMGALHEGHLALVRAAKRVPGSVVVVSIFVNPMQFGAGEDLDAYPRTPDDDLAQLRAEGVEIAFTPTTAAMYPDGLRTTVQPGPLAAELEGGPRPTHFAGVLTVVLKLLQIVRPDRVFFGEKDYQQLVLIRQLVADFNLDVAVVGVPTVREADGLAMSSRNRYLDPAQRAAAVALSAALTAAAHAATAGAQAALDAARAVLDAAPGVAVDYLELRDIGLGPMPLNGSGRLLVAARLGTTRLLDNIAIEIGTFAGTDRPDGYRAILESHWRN

Take `O=C(CCCSc1nc2ccccc2s1)NC1=NCCS1`: the inhibition is 0%.

For `N#Cc1ccccc1NC(=O)CSc1nnc(-c2ccccc2)n1-c1ccccc1`, the inhibition is 0%.

Consider `Cn1c2c(c(=O)n(C)c1=O)C(c1cccc(Br)c1)C1C(=O)c3ccccc3C1=N2` (configuration not stated), for which the inhibition is 9%.

For `COc1ccccc1CN1CCCC(C(=O)N(C)Cc2ccccc2)C1` (configuration not stated), the inhibition is 0%.

`C=CCn1c(Cc2csc(N)n2)nnc1SCC(=O)OCC`: the inhibition is 1%.

On to `NS(=O)(=O)c1cc2c(cc1C(F)(F)F)NCNS2(=O)=O`, for which the inhibition is 2%.

As to `COc1cccc(CN2CCN(C(=O)c3ccco3)CC2)c1OC`, the inhibition was 3%.

Consider `O=C(CS(=O)(=O)Cc1ccccc1)N1CCc2ccccc2C1`, for which the inhibition was 1%.

`COC(=O)c1nnn(-c2ccccc2)c1N`: the inhibition was 4%.

In the case of `N#Cc1c(NC(=O)COC(=O)C2CC3C=CC2C3)oc(-c2ccccc2)c1-c1ccccc1` (configuration not stated), the inhibition is 1%.

For the compound `Cc1cccc(C(=O)N2CCN(C(=O)c3cccc(C)c3)C(C)C2)c1` (configuration not stated), the inhibition is 0%.

Turning to `COCCn1c(SCC(=O)Nc2sc(C)c(C)c2C#N)nnc1C(C)C`, the inhibition is 0%.

Regarding `Cc1cccc2cc(C#N)c(NCCNC(=O)NC3CCCCC3)nc12`, the inhibition was 1%.

Consider `Cc1ccc(SC(C)c2nc(-c3ccccc3)no2)cc1` (configuration not stated), for which the inhibition is 0%.

In the case of `CC(=O)N(CCc1ccccc1C)Cc1cc2cc3c(cc2[nH]c1=O)OCO3`, the inhibition is 7%.

For the compound `COc1cccc(-n2c(SCC(=O)Nc3cc(C)on3)nc3c([nH]c4ccccc43)c2=O)c1`, the inhibition is 2%.

For the compound `CCN(CC(=O)O)S(=O)(=O)c1cc(Cl)ccc1Cl`, the inhibition is 0%.

`CC(=O)OCC(=O)[C@@]12OC(C)(C)O[C@@H]1C[C@H]1[C@@H]3C[C@H](F)C4=CC(=O)C=C[C@]4(C)[C@@]3(F)[C@@H](O)C[C@@]12C`: the inhibition was 1%.

On to `CC1CCCN(C(=O)c2cc(F)c(F)cc2Cl)C1` (configuration not stated), for which the inhibition is 0%.

`O=C(Cn1cnc2ccccc2c1=O)NCCC(=O)N1CCN(Cc2ccccc2)CC1`: the inhibition is 0%.

`COc1ccccc1N1CCN(C/C(O)=C(\C#N)c2nc(-c3ccccc3)cs2)CC1`: the inhibition is 2%.

Regarding `COc1ccccc1C(=O)N1CCN(CCc2ccccc2)CC1`, the inhibition is 6%.

As for `COC(=O)c1ccsc1NC(=O)CN1C(=O)CCC1=O`, the inhibition is 0%.

In the case of `O=S(=O)(c1ccc2ccccc2c1)N1CCCCC1`, the inhibition is 0%.

Turning to `COc1cccc(OCc2nnc(SCC(=O)OCc3ccccc3)o2)c1`, the inhibition is 0%.

Regarding `N#C/C(C(=O)N1CCOCC1)=C1/SC=C(c2ccccc2)N1c1ccccc1`, the inhibition is 7%.

Regarding `CCOc1ccc(NC(=O)Cn2nnc(-c3ccccc3F)n2)cc1`, the inhibition is 2%.

For the compound `O=C(CSc1nnc(-c2ccccc2)o1)N1CCc2ccccc2C1`, the inhibition is 0%.

With `CC1CCN(C(=O)CSCC(=O)Nc2nc(-c3cccs3)cs2)CC1`, the inhibition was 0%.

As to `Cc1nn(-c2ccc(F)cc2)c2sc(C(=O)O)cc12`, the inhibition was 0%.

Consider `CCN(CC)c1nc2cc(OC)ccc2cc1C#N`, for which the inhibition was 0%.

With `COc1ccc(CCNC(=O)CSc2nnnn2-c2ccccc2OC)cc1OC`, the inhibition was 5%.

As for `COCCn1c(=NC(=O)CSC(C)=O)sc2cc(F)ccc21`, the inhibition is 12%.

Turning to `CC(C)[C@H](NC(=O)[C@@H]1CSCN1C(=O)OC(C)(C)C)C(=O)NCC1CCC(C(=O)O)CC1` (some centres not stated), the inhibition is 7%.

`COC(=O)c1ccccc1NC(=O)C12CCC(C)(C(=O)O1)C2(C)C` (configuration not stated): the inhibition was 0%.

For the compound `Cc1cc(C)c(C#N)c(SCC(=O)Nc2ccc(S(=O)(=O)Nc3onc(C)c3C)cc2)n1`, the inhibition is 0%.

For the compound `O=C(Nc1ccc(Cl)cc1C(=O)O)c1ccc2c(c1)C(=O)N(Cc1ccco1)C2=O`, the inhibition is 0%.

`CCOc1ccc(C2CC(=O)NC3=C2C(=O)CCC3)cc1Cl` (configuration not stated): the inhibition is 0%.

Turning to `CC(=O)N1CCc2cc(S(=O)(=O)NCCC3=CCCCC3)ccc21`, the inhibition was 2%.

Consider `Cc1cc(C(=O)NCCCN2CCOCC2)n(-c2ccccc2)n1`, for which the inhibition was 0%.

As to `O=C(Oc1cc2oc(=O)c3c(c2cc1Cl)CCCC3)c1ccco1`, the inhibition is 0%.

`CN1CCCC(OC(=O)COc2ccc(Br)cc2)C1` (configuration not stated): the inhibition was 3%.

`N#Cc1c2n(c(=O)[nH]c1=O)CCCCC2`: the inhibition is 0%.

Consider `O=C(NC1CCS(=O)(=O)C1)c1c(NC(=O)C2COc3ccccc3O2)sc2c1CCCC2` (configuration not stated), for which the inhibition is 0%.

For the compound `Cc1ccc(OCC2Cn3c(nc4c3c(=O)n(C)c(=O)n4C)O2)cc1` (configuration not stated), the inhibition is 0%.

On to `CCC(Sc1ccc(C(=O)O)cc1)C(=O)O` (configuration not stated), for which the inhibition was 2%.

`N#CC1=C(N)Oc2cc(O)ccc2C1C1CCCCC1` (configuration not stated): the inhibition is 0%.

Take `CCOC(=O)C1CCN(c2c(NC3CCCc4ccccc43)c(=O)c2=O)CC1` (configuration not stated): the inhibition is 2%.

With `CCOc1ccc2[nH]c(=O)c(CN(CCOC)C(=O)N3CCOCC3)cc2c1`, the inhibition was 8%.

Turning to `CCN(CC)CCNC(=O)c1ccc(NC(C)=O)cc1`, the inhibition is 0%.

As for `CCCS(=O)(=O)N1CCCC(C(=O)NC(C)c2ccc3c(c2)OCCO3)C1` (configuration not stated), the inhibition was 3%.

`c1nnc(NC2=NCCCCC2)s1`: the inhibition is 0%.

For the compound `CC1=C(C#N)C(c2ccc3ncccc3c2)C(C#N)=C(C)N1`, the inhibition is 4%.

Consider `Cn1c(=O)c2c(nc(NCCCO)n2Cc2cccc(Br)c2)n(C)c1=O`, for which the inhibition was 3%.

`Cc1cc(C)n(C(C)n2nc(C)cc2C)n1`: the inhibition was 6%.

Take `Cc1nc(NC2=NCN(CCN3CCOCC3)CN2)nc2c(C)cccc12`: the inhibition is 0%.

As to `CS(=O)(=O)Nc1ccc(C(=O)NCc2ccc3c(c2)OCO3)cc1`, the inhibition was 4%.

For the compound `Cc1ccccc1N(C)S(=O)(=O)c1ccc2[nH]cc(C(=O)NCC3CCCO3)c(=O)c2c1` (configuration not stated), the inhibition is 10%.

Take `Cc1ccc(NC2c3ncccc3C(=O)N2C2CCCCC2)cc1C` (configuration not stated): the inhibition is 0%.

For the compound `CCN(c1ccccc1)S(=O)(=O)c1ccc(F)cc1C`, the inhibition is 1%.

Consider `O=C(NC1CCCC1)c1cc(-c2cccs2)on1`, for which the inhibition was 6%.

As for `CCOC(=O)C1=C(C)Nc2ncnn2C1c1ccccc1F` (configuration not stated), the inhibition was 6%.

For the compound `COc1ccc(-c2oc3ncn(CCN4CCOCC4)c(=N)c3c2-c2ccc(OC)cc2)cc1`, the inhibition is 0%.

As for `Cc1noc(COc2ccccc2OCC(O)CNC(C)(C)C)n1` (configuration not stated), the inhibition is 4%.

Consider `COc1c(C(=O)Nc2c(C)n(C)n(-c3ccccc3)c2=O)ccc2ccccc12`, for which the inhibition was 0%.

Take `O=C(Cn1c(=O)n(Cc2ccc3c(c2)OCO3)c(=O)c2ccccc21)N1CCCc2ccccc21`: the inhibition is 0%.

`Cc1cccc(NC(=O)CN(C)S(=O)(=O)c2ccccc2)n1`: the inhibition was 7%.

As to `CC(NC(=O)NCCCC(=O)O)(C(F)(F)F)C(F)(F)F`, the inhibition is 0%.

For the compound `O=C(CSc1nnc(-c2ccco2)n1CC1CCCO1)NC1CCCC1` (configuration not stated), the inhibition was 0%.

For `O=C(Nc1ncc(Br)s1)C1CCCN1S(=O)(=O)c1cccc2cccnc12` (configuration not stated), the inhibition was 0%.

As to `Cc1noc(C)c1CSc1nnc2scc(-c3ccc(Cl)cc3)n12`, the inhibition is 0%.

As to `CCOC(=O)C1CCCN(c2cc(=O)n(Cc3ccc(F)cc3)c(=O)[nH]2)C1` (configuration not stated), the inhibition was 2%.

Consider `Nc1nc(C(=O)N2CCOCC2)nn1S(=O)(=O)c1ccc(Cl)cc1`, for which the inhibition is 0%.

With `CCCCN(C(=O)c1ccc(Cl)cc1)C1CC2CCC(C1)N2C` (configuration not stated), the inhibition is 0%.

As to `CCCCCn1c(N2CCN(Cc3ccccc3)CC2)nc2c1c(=O)[nH]c(=O)n2C`, the inhibition was 6%.

For `NS(=O)(=O)c1cc2c(cc1Cl)NCNS2(=O)=O`, the inhibition is 0%.

Take `COc1ccc(Cn2nnnc2CN2CCOCC2)cc1`: the inhibition was 6%.

On to `CN(C)S(=O)(=O)Nc1ccccc1C(N)=O`, for which the inhibition was 0%.

On to `CC(C)=CC/C=C1\CCC(C(=O)O)C(C(=O)O)C1` (configuration not stated), for which the inhibition was 0%.

As for `COc1cccc(CNC(=O)Cn2c(=O)oc3ccccc32)c1OC`, the inhibition was 0%.

Turning to `O=C(Nc1ccc2c(c1)nc1n2CCSC1)c1ccccc1`, the inhibition is 0%.

Take `CCS(=O)(=O)N1CCCC(C(=O)NCc2ccccc2Cl)C1` (configuration not stated): the inhibition was 2%.

Turning to `O=C(c1ccc(Cl)cc1)N1CCCCC(Sc2nnc(-c3ccc4c(c3)OCO4)o2)C1=O` (configuration not stated), the inhibition was 3%.

On to `Cc1cc(C)c2c(n1)nn1c(NCCCN3CCOCC3)cc(C)nc21`, for which the inhibition was 9%.

For `N#CC(C(=O)Nc1ccc(Cl)c(Cl)c1)=C1Nc2ccccc2N1`, the inhibition was 2%.

With `COc1ccc(C(=O)N(CCN2CCOCC2)CC(=O)NC2CCCC2)cc1OC`, the inhibition was 1%.

For `COCCN(CC(=O)NC1CCCCC1)C(=O)CSc1nc2ccccc2o1`, the inhibition is 0%.

`O=C(Nc1ncc(Cc2ccccc2)s1)C1CCCO1` (configuration not stated): the inhibition was 5%.

Regarding `COc1cccc(/C=N/n2cnnc2)c1OCc1ccccc1`, the inhibition is 0%.

In the case of `CCC(C(=O)Nc1ncccn1)(C(F)(F)F)C(F)(F)F`, the inhibition was 0%.

For `CCN(CCCNC(=O)C1CCN(S(=O)(=O)c2cccc3nonc23)CC1)Cc1ccccc1`, the inhibition is 6%.

`C=C(C)c1cccc(C(C)(C)NC(=O)NCC2CCCO2)c1` (configuration not stated): the inhibition is 2%.

Consider `S=c1[nH]nc(-c2ccccc2)n1C1C=CCCC1` (configuration not stated), for which the inhibition is 0%.

`Cc1c(C(=O)O)sc2nc3n(c(=O)c12)CCC(C)CC3` (configuration not stated): the inhibition was 2%.

Regarding `O=C1c2ccccc2C(=O)N1OCc1ccccc1`, the inhibition is 0%.

Turning to `CN(C)c1ccc(C(=O)Nc2nnc(-c3ccc(Cl)cc3)o2)cc1`, the inhibition is 0%.

On to `COc1ccc(C(NC(C)=O)c2ccc3cccnc3c2O)c(OC)c1` (configuration not stated), for which the inhibition was 0%.

With `O=c1sc(Nc2ccccc2)nc2ccsc12`, the inhibition is 0%.

On to `COc1cccc(-c2cc(C(=O)N3CCCc4ccccc43)no2)c1`, for which the inhibition is 0%.

Regarding `O=C(CNS(=O)(=O)c1ccc(Br)s1)N1CCN(c2ncccn2)CC1`, the inhibition was 0%.

Turning to `O=C(NCc1ccco1)c1cccc(-c2nnc(-c3ccccc3)o2)c1`, the inhibition is 0%.

In the case of `C=CCSc1nc2sc(C)c(C)c2c(=O)[nH]1`, the inhibition was 10%.

In general, inhibition refers to the change of the read-out against control, counted positive when it falls.
